Measurements as given in PubChem BioAssay AID1159580 (chemical genetic matrix, 2015).
The whole screen tested about 5,500 compounds, of which about 2,000 (36%) were called active. Not shown: some 18% with an inconclusive outcome. Cut-off read from the data, not from the text of the source: active = normalized growth mostly below about 0.91 (no sharp cut-off); inconclusive = no clear call, values can overlap the other calls; inactive = mostly above about 0.92. Some of the results follow.

Experiment: chemical genetic growth profiling, strain panel (AID 1159580);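 note: tested at 20 µM; growth read once vehicle control cultures reached saturation at 30 °C; 1 = growth at the plate median or of vehicle wells; lower values mean less growth of the strain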
Details: S. cerevisiae deletion strains, growth OD

Measured: normalized growth

COc1ccc2c(c1)[C@@]13CCCC[C@H]1[C@@H](C2)NCC3
inactive: locus YAL040C, strain CLN3, active compounds read low 0.998 | locus YCL061C, strain MRC1 (second series), active compounds read low 0.997 | locus YDR363W, strain ESC2, active compounds read low 0.951 | locus YER002W, strain NOP16, active compounds read low 1.02 | locus YJR075W, strain HOC1, active compounds read low 0.988 | locus YMR263W, strain SAP30, active compounds read low 0.992 | locus YMR307W, strain GAS1, active compounds read low 0.973 | locus YNL175C, strain NOP13, active compounds read low 0.996 | locus YNL197C, strain WHI3, active compounds read low 1.03 | locus YNL224C, strain SQS1, active compounds read low 1.01 | locus YNL322C, strain KRE1, active compounds read low 0.991 | locus YOR083W, strain WHI5 (second series), active compounds read low 1 | locus YPL055C, strain LGE1, active compounds read low 0.983 | locus YPL241C, strain CIN2, active compounds read low 1
